Records with an inconclusive call do not appear. Activity calls are given as the source filed them. Rule as the data show it, unless noted: active = inhibition above about 80%; inactive = the rest.
Experiments:
[1] = viability loss in pontine glioma line – cell-based, SU-DIPG-XVII, MIPE5.0, CellTiter-Glo, qHTS, dose response (AID 1347060; cut-off not given, nearly all actives have AC50 up to about 26 µM;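 also: cells exposed to compound for 48 hours before viability readout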); settings: CellTiter-Glo ATP luminescence
[2] = viability loss in pontine glioma line – cell-based, SU-DIPG-XIII, MIPE5.0, CellTiter-Glo, qHTS, dose response (AID 1347064; cut-off not given, nearly all actives have AC50 up to about 23 µM;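 also: cells exposed to compound for 48 hours before the viability read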); settings: CellTiter-Glo ATP luminescence
[3] = viability loss in pontine glioma line – cell-based, SU-DIPG-XXV, MIPE5.0, CellTiter-Glo, qHTS, dose response (AID 1347065; cut-off not given, nearly all actives have AC50 up to about 26 µM;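 also: cells exposed to compound for 48 hours before ATP readout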); settings: CellTiter-Glo ATP luminescence
[4] = JHH-DIPG-1 glioma cell viability, MIPE5.0 library, CellTiter-Glo luminescence, qHTS (AID 1347067; cut-off not given, nearly all actives have AC50 up to about 26 µM;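 also: cells exposed to compound for 48 hours before readout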); settings: JHH-DIPG-1 glioma viability, CellTiter-Glo ATP luminescence
[5] = growth inhibition of DIPG cells – cell-based, MIPE5.0 library, qHTS (AID 1347068; cut-off not given, nearly all actives have IC50 up to about 30 µM;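 also: cells exposed to compound for 48 hours before viability readout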); settings: SU-DIPG-XXV viability
[6] = growth inhibition, single agent or in combination, cell-based, chromothripsis tumors, cisplatin or BGB combos (AID 1671449); settings: LFS_MB_P medulloblastoma cells;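 also: cells exposed for 96 hours; 0% = vehicle DMSO and 100% = killing by high DMSO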
[7] = growth inhibition, single agent and combos, cell-based, chromothripsis tumors, cisplatin or BGB combos (AID 1671450); settings: HDN33 neuroblastoma cells, stronger effect = higher value;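 also: cells exposed to compound for four days; 0% = vehicle DMSO and 100% = cell killing by high DMSO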
[8] = growth inhibition, single agents and combos, ICB984, cell-based, cisplatin or BGB combos, synergistic combos for chromothripsis tumors (AID 1671451; call rule not given here;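 also: cells exposed for 96 hours before readout; 0% = vehicle DMSO and 100% = killing by high DMSO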); settings: ICB984 medulloblastoma cells, drug combinations, stronger effect = higher value
[9] = growth inhibition, single agents and combos, LFS_MB_1R, cell-based, cisplatin or BGB combos, synergistic combos for chromothripsis tumors (AID 1671452); settings: LFS_MB_1R medulloblastoma cells, stronger effect = higher value;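 also: cells exposed for 96 hours before readout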
[10] = growth inhibition, single agents and combos, HTB85, cell-based, BGB or cisplatin IC20 combos, synergistic combos for chromothripsis tumors (AID 1671453); settings: HTB85 osteosarcoma cells, drug combinations, stronger effect = higher value;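 also: cells exposed for 96 hours before readout; 0% = vehicle DMSO and 100% = high DMSO killing control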
[11] = growth inhibition, single agents and combos, CRL2098, cell-based, BGB or cisplatin IC20 combos, synergistic combos for chromothripsis tumors (AID 1671454); settings: CRL2098 osteosarcoma cells, drug combinations, stronger effect = higher value;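 also: cells exposed for 96 h before readout; 0% = vehicle DMSO and 100% = killing by high DMSO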
[12] = growth inhibition, single agents and combos, HD-MB03, cell-based, BGB or cisplatin IC20 combos, synergistic combos for chromothripsis tumors (AID 1671455; in the data active = inhibition above about 83%;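 also: 0% = vehicle DMSO and 100% = high DMSO as cytotoxic control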); settings: HD-MB03 medulloblastoma cells, stronger effect = higher value
[13] = growth inhibition, single agents and combos, UWB1.289, cell-based, BGB or cisplatin combos, synergistic combos for chromothripsis tumors (AID 1671456); settings: UWB1.289 ovarian carcinoma cells, stronger effect = higher value;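 also: cells exposed to compound for four days; 0% = vehicle DMSO and 100% = killing by high DMSO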
[14] = growth inhibition, MDA-MB-436, cell-based, BGB or cisplatin combos, synergistic combos for chromothripsis tumors (AID 1671458; call rule not given here;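 also: cells exposed for 96 hours; 0% = vehicle DMSO and 100% = killing by high DMSO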); settings: MDA-MB-436 breast carcinoma growth inhibition, drug combinations, stronger effect = higher value
[15] = BT084 cell growth, single and combined drugs, ICGC_MB145, cisplatin and BGB IC40 combos (AID 1671461); settings: BT084 medulloblastoma cells, drug combinations, stronger effect = higher value;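 also: cells exposed to drugs for 96 hours; 0% = vehicle DMSO and 100% = high DMSO full killing control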
[16] = RCMB18 cell growth, single agent and combined, cisplatin and BGB IC40 combos (AID 1671462); settings: RCMB18 medulloblastoma cells, stronger effect = higher value;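 also: cells exposed to compound for four days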
[17] = CRL1545 cell growth, single agent and combined, cisplatin and BGB IC20 combos (AID 1671464); settings: CRL1545 osteosarcoma cells, stronger effect = higher value;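 also: cells exposed to compound for 96 hours before readout; 0% = vehicle DMSO and 100% = high DMSO killing control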
[18] = measured here: combination with BGB IC40, at 0.05 µM
[19] = measured here: with BGB IC20 combination, at 0.5 µM
[20] = measured here: with cisplatin IC20 combination, at 0.5 µM
[21] = measured here: combination with cisplatin, at 0.5 µM

CN(C)C/C=C/C(=O)Nc1ccc(C(=O)Nc2cccc(Nc3ncc(Cl)c(-c4c[nH]c5ccccc45)n3)c2)cc1
AC50 [1]: 263 nM (active) | AC50 [2]: 209 nM (active) | AC50 [3]: 209 nM (active) | AC50 [4]: 263 nM (active) | IC50 [5]: 295 nM (active) | inhibition ([6]; at 0.5 µM, stronger effect = higher value): -12.9% (inactive) | inhibition ([6]; measured here: combination with BGB IC20, at 0.005 µM): -29.1% | inhibition ([6]; measured here: combination with BGB IC40, at 0.005 µM): -64.8% | inhibition [6, 18]: 7.86% | inhibition ([6]; measured here: combination with cisplatin, at 0.5 µM, stronger effect = higher value): -42.5% | inhibition ([6]; measured here: combination with cisplatin, at 5 µM, stronger effect = higher value): 89.6% | inhibition ([7]; BGB combo, at 5 µM): 97.3% | inhibition ([7]; at 0.5 µM): 42.9% (inactive) | inhibition ([7]; cisplatin combo, at 5 µM): 98.3% | inhibition [7, 19]: 43.5% | inhibition [7, 20]: 38.3% | inhibition ([7]; single agent, at 5 µM): 98.9% | inhibition ([8]; BGB IC20 combo, at 0.005 µM): 97.6% | inhibition ([8]; BGB IC40 combo, at 0.005 µM): 98.3% | inhibition ([8]; BGB IC40 combo, at 0.05 µM): 102% | inhibition ([8]; at 0.5 µM): -27.1% (inactive) | inhibition ([8]; cisplatin combo, at 0.05 µM): 102% | inhibition ([8]; cisplatin combo, at 0.5 µM): -38.3% | inhibition ([8]; cisplatin combo, at 5 µM): 33.8% | inhibition ([8]; measured here: 5 uM single agent, at 5 µM): 11.6% | inhibition ([9]; at 0.5 µM): 103% (active) | inhibition [9, 18]: 23.8% | inhibition [9, 21]: 101% | inhibition ([9]; measured here: combination with cisplatin, at 5 µM): 97.5% | inhibition ([10]; at 0.5 µM): 91.8% (active) | inhibition ([10]; measured here: with BGB IC20, at 0.5 µM): 89.2% | inhibition ([10]; measured here: with BGB IC20, at 5 µM): 99.9% | inhibition ([10]; measured here: with cisplatin IC20, at 0.5 µM): 92.7% | inhibition ([10]; measured here: with cisplatin IC20, at 5 µM): 99.8% | inhibition ([10]; single agent, at 5 µM): 100% | inhibition ([11]; at 0.5 µM): 41.6% (inactive) | inhibition ([11]; measured here: combination with BGB at IC20, at 0.5 µM): 72.6% | inhibition ([11]; measured here: combination with cisplatin at IC20, at 0.5 µM): 29.6% | inhibition ([12]; at 0.5 µM): 64.6% (inactive) | inhibition ([12]; measured here: combo with BGB at IC20, at 0.5 µM): 57.2% | inhibition ([12]; measured here: combo with cisplatin at IC20, at 0.5 µM): 71.3% | inhibition ([13]; at 0.5 µM): 74.6% (inactive) | inhibition ([13]; measured here: inhibition with BGB combination, at 0.05 µM): 9.81% | inhibition ([13]; measured here: inhibition with cisplatin combination, at 0.05 µM): 0.164% | inhibition ([14]; at 0.5 µM): 57.8% (inactive) | inhibition ([14]; measured here: BGB combination, at 0.5 µM): 51.4% | inhibition ([14]; measured here: BGB combination, at 5 µM): 40.9% | inhibition ([14]; measured here: cisplatin combination, at 0.5 µM): 50.4% | inhibition ([14]; measured here: cisplatin combination, at 5 µM): 69.8% | inhibition ([15]; at 0.5 µM): 32.3% (inactive) | inhibition ([15]; cisplatin combination, at 0.5 µM): 10% | inhibition ([15]; cisplatin combination, at 5 µM): 35.4% | inhibition ([15]; measured here: BGB IC40 combination 0.05 uM, at 0.05 µM): 15.5% | inhibition ([15]; single agent, at 5 µM): 89% | inhibition ([16]; at 0.5 µM): 66.8% (inactive) | inhibition ([16]; cisplatin combo, at 5 µM): 71.7% | inhibition ([16]; measured here: BGB IC40 combination, at 0.05 µM): 52.8% | inhibition [16, 21]: 69.4% | inhibition ([16]; single agent, at 5 µM): 89.7% | inhibition ([17]; at 0.5 µM): 80.7% (active) | inhibition [17, 19]: 72.6% | inhibition [17, 20]: 84.4% | inhibition ([17]; single agent, at 0.05 µM): -55.9% | inhibition ([17]; single agent, at 5 µM): 99.8%

From PubChem BioAssay
